Bioassay records from PubChem.
Most compounds without a hit are left out; they make up all but 4.5% or so of the library.
DAX1 inh-1: DAX1 (NR0B1) inhibitors, primary screen, cell-based, HEK293, Gal4-DAX1, luciferase luminescence | HEK293 Gal4-DAX1 luciferase reporter | 340,000 compounds, 0.99% hits | inhibition, % at 6.75 µM | Nuclear receptor subfamily 0 group B member 1 (Homo sapiens), P51843;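 active = inhibition above the mean over all tested compounds plus 3 SD, cut at about 4.2% in these data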;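 also: inhibition shows as a rise in luminescence from relieved DAX1 repression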
Target sequence (P51843 207-470 limits assumed): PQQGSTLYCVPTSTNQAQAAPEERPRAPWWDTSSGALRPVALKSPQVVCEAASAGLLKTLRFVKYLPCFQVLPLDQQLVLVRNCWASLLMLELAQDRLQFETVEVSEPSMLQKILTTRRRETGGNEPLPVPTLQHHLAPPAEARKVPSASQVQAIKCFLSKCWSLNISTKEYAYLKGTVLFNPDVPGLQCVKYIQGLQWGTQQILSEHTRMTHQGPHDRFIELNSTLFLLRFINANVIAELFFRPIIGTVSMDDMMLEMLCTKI
FXN GAA850 act: FXN promoter activators, primary screen, cell-based, luciferase luminescence, HEK293 lucGAA850. HEK293 lucGAA850 FXN promoter luciferase reporter, 24 h; percent of 10 µM SAHA response. activation, % at 6 µM. 360,000 compounds, 0.56% hits. AID 540364, 2011;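 active = activation above the average of all compounds screened plus 3 SD, cutoff fixed separately per campaign, cut at about 7.5% in these data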
hgDAF-12 ag: H. glycines DAF-12 receptor agonists, primary screen, cell-based, luminescence, HEK293, GAL4 fusion, UAS-luciferase; AID 687014, 2013; HEK293 GAL4-hgDAF12 UAS-luciferase reporter, agonist luminescence; normalized to butyrate control; activation, % at 6.8 µM; 370,000 compounds, 1.8% hits; Nuclear hormone receptor DAF-12 (Heterodera glycines), GAL4 fusion;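 active = activation above a cutoff set at the mean of all screened compounds plus 3 SD, cut at about 10% in these data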
ssDAF-12 act: S. stercoralis DAF-12 nuclear receptor activators, primary screen, cell-based, luminescence, HEK293, GRIP1 co-expression, lit1-tk-luc; 370,000 compounds, 1% hits; activation, % at 6.8 µM; HEK293 ssDAF-12/GRIP1 lit1-tk-luc reporter; % of 3 µM dafachronic acid response;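 active = activation above the mean over all tested compounds plus 3 SD, cut at about 0.9% in these data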
hcDAF-12 act: H. contortus DAF-12 nuclear receptor activators, primary screen, cell-based, luminescence, HEK293, lit1-tk-luc reporter | HEK293 hcDAF-12 lit1-tk-luc reporter; 0% DMSO, 100% Δ7-dafachronic acid | AID 652067, 2013 | activation, % at 6.8 µM | 370,000 compounds, 1.4% hits;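 active = activation above the mean of all tested compounds plus 3 SD, cut at about 5.5% in these data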
DAX1 inh-2: DAX1 (NR0B1) inhibitors on StAR promoter, primary screen, cell-based, luminescence, SF-1 (NR5A1), full-length DAX-1. 370,000 compounds, 1.1% hits. AID 652010, 2013. inhibition, % at 6.8 µM. HEK293T StAR-luciferase reporter, SF-1/DAX-1 repression relief;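 active = inhibition above the mean over all tested compounds plus 3 SD, cut at about 3.6% in these data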;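 also: higher inhibition means more luminescence from relief of DAX-1 repression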
LXRb hcDAF ctr: LXR agonists, Gal4 luciferase reporter, confirmation, counter-screen for hcDAF-12 agonist project, cell-based, luminescence, HEK293, H. contortus campaign; shares compounds with hcDAF-12 act; HEK293 Gal4-LXR tk-luc reporter, 24 h; normalized: DMSO 0%, positive control 100%; activation, % at 6.8 µM; 3,400 tested, under 10 active; AID 743027, 2013;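 active = mean percent activation of the reporter above a cutoff set as the average over tested compounds plus their standard deviation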
Target sequence (P55055 whole entry, looked up, the tested form may be a part): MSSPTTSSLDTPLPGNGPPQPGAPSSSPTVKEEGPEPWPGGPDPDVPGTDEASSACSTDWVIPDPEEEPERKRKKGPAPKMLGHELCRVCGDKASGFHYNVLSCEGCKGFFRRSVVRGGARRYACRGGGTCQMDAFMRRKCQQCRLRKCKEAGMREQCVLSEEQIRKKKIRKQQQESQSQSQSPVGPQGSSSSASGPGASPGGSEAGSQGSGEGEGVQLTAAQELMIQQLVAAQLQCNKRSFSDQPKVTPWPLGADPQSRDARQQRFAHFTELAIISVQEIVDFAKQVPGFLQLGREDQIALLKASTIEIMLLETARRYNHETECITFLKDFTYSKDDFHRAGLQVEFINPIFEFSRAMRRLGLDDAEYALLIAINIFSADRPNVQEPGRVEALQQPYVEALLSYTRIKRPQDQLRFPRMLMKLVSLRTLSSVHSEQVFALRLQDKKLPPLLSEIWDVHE
hcDAF12 ag: H. contortus DAF-12 receptor agonists, confirmation, cell-based, luminescence, HEK293, lit1-tk-luc, triplicate. activation, % at 6.8 µM. HEK293 hcDAF-12 lit1-tk-luc reporter; % of Δ7-dafachronic acid response. 3,400 compounds, 61% hits. AID 743032, 2013. shares compounds with hcDAF-12 act;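 active = mean activation across triplicate tests above the threshold derived from the earlier primary screen, cut at about 5.5% in these data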
Each line names hits and unclear results; the compound was inactive in the other large screens (follow-up assays come after a bar, where shown).

Cn1c(CC(=O)Nc2ccccc2)c(Sc2ccccc2)c2ccccc21	hcDAF-12 act 7.5 | LXRb hcDAF ctr inactive | hcDAF12 ag inactive
Cc1ccc(C(=O)c2c3ccc(C(F)(F)F)cc3[n+]([O-])n2CCCC(N)=O)cc1	none
CCOCCCNC(=O)c1cc2c(=O)n3cccc(C)c3nc2s1	hcDAF-12 act 12.4 | LXRb hcDAF ctr inactive | hcDAF12 ag inactive
C#CCN1CC(N(C)CCOC(=O)CC2C=CCC2)CS1(=O)=O (configuration not stated)	none (no result: DAX1 inh-1, FXN GAA850 act)
CC(=O)N[C@@H]1C[C@@H]2O[C@H](CO)CC[C@@H]2O[C@@H]1CCc1ccc(C#CC2(O)CCCC2)cc1	none (no result: DAX1 inh-1, FXN GAA850 act)
CN1C(=O)/C(=C\C=C2/CCCN2C)N(C)C1=S	none
CCOC(=O)C1=C(C)NC2=C(C(=O)CCC2)C1c1coc2ccccc2c1=O (configuration not stated)	hcDAF-12 act 6.8 | LXRb hcDAF ctr inactive | hcDAF12 ag inactive
CCCCc1nc2cc(C(=O)N3CCC[C@H]3CO)ccc2o1	none
Cc1ccc(C2c3[nH]c4ccccc4c3C[C@H]3C(=O)N(c4ccccc4C(=O)N4CCC(C(=O)O)CC4)C(=O)N23)cc1 (some centres not stated)	hcDAF-12 act 9.6 | LXRb hcDAF ctr inactive | hcDAF12 ag inactive
CCOc1ncccc1C(=O)NCCc1ccc(Cl)cc1	none
CCCN1C2CCCC1CC(NC(=O)c1ccccc1OC)C2 (configuration not stated)	none
COCCn1c(CN2CCN(c3cccc(Cl)c3)CC2)nc2c1c(=O)n(C)c(=O)n2C	none
COC(=O)[C@]12C[C@H](CC(=O)NCc3ccc(C)o3)C(=O)N(Cc3cccc4ccccc34)C1=C[C@H](C(C)(C)C)O[C@@H]2C	none (no result: DAX1 inh-1, FXN GAA850 act)
N#Cc1c(NC(=O)c2ccc([N+](=O)[O-])o2)sc2c1CCC2	ssDAF-12 act 1.0, hcDAF-12 act 8.1 | LXRb hcDAF ctr inactive | hcDAF12 ag inactive
C[C@@H]1CN([C@H](C)CO)C(=O)c2cc(NS(=O)(=O)c3ccccc3)ccc2O[C@@H](C)CCCCO[C@@H]1CN(C)Cc1ccc(Cl)c(Cl)c1	hcDAF-12 act 6.7 (no result: DAX1 inh-1, FXN GAA850 act) | LXRb hcDAF ctr inactive | hcDAF12 ag inactive
O=C(CN(CCc1ccccc1)S(=O)(=O)c1ccc(F)cc1)N1CCOCC1	none (no result: DAX1 inh-1, FXN GAA850 act)
COc1ccccc1CC(=O)Nc1ccccc1O	none
Cc1ccc(C(=O)c2c3ccc(C(F)(F)F)cc3[n+]([O-])n2CCC(N)=O)cc1	hcDAF-12 act 7.8 | LXRb hcDAF ctr inactive | hcDAF12 ag inactive
COCc1c(C(=O)Nc2nc(C)cs2)oc2ccccc12	hcDAF-12 act 6.8 | LXRb hcDAF ctr inactive | hcDAF12 ag 5.7
O=C(COC(=O)/C=C/c1ccccc1)Nc1ccc(Cl)cn1	none
CCOC(=O)Cn1cc(CN2CCS(=O)(=O)N(Cc3ccc(C)cc3)C(C(=O)OC)C2)nn1 (configuration not stated)	none (no result: DAX1 inh-1, FXN GAA850 act)
COc1cc(NC(=O)c2ccc3c(c2)OCO3)c2ncccc2c1	none
CC(CO)(CO)NC(=O)c1ccc(C#Cc2cccc(F)c2)cn1	none (no result: DAX1 inh-1, FXN GAA850 act)
CCOc1ccc(N(CC(=O)Nc2c(C)n(C)n(-c3ccccc3)c2=O)S(=O)(=O)c2ccc3c(c2)N(C(=O)C2CCC2)CC3)cc1	none (no result: DAX1 inh-1, FXN GAA850 act)
Cc1cccc2c3nc4ccccc4nc3n(C)c12	hcDAF-12 act 6.7 | LXRb hcDAF ctr inactive | hcDAF12 ag 11.4
CCOC(=O)NC1(NC(C)C)Oc2ccccc2O1	none
Cc1cc2cc3c(cc2n2c(SCC(=O)Nc4nc(-c5ccccc5)cs4)nnc12)OCO3	none (no result: DAX1 inh-1, FXN GAA850 act, DAX1 inh-2)
CCc1ccc(NS(=O)(=O)c2ccc3[nH]cc(C(=O)N4CCc5ccccc54)c(=O)c3c2)cc1	ssDAF-12 act 1.2, hcDAF-12 act 7.3 | LXRb hcDAF ctr inactive | hcDAF12 ag 5.7
O=C(CCCOc1ccccc1)Nc1nnc(C2CCCO2)s1 (configuration not stated)	none
CCOc1cc(/C=N\NC(=O)c2c(C)nc3ccccn23)ccc1O	hcDAF-12 act 8.0 | LXRb hcDAF ctr inactive | hcDAF12 ag inactive
Cc1csc2ncc(C(=O)Nc3ccon3)c(=O)n12	hcDAF-12 act 9.5 | LXRb hcDAF ctr inactive | hcDAF12 ag inactive
CC(C)CCNC(=O)C1CC(c2ccccc2[N+](=O)[O-])=NO1 (configuration not stated)	hcDAF-12 act 7.2 | LXRb hcDAF ctr inactive | hcDAF12 ag inactive
Cc1ccc(C(=O)Nc2cccnc2Cl)cc1Cl	DAX1 inh-1 6.0, hcDAF-12 act 8.0 | LXRb hcDAF ctr inactive | hcDAF12 ag inactive
CCC(=O)Nc1cccc(-c2cn3cccc(C)c3n2)c1	none (no result: DAX1 inh-1)
Cc1ccc2cn[nH]c2c1N	hcDAF-12 act 6.9 | LXRb hcDAF ctr inactive | hcDAF12 ag inactive
O=C(Nc1nnc(SCc2ccc(Cl)cc2)s1)c1ccco1	hcDAF-12 act 6.9 | LXRb hcDAF ctr inactive | hcDAF12 ag inactive
N#C/C(=N\Nc1ccccc1)C(=N)N1CCOCC1	none
CC(C)NC(=O)N[C@H]1C[C@@H]2O[C@H](CO)CC[C@@H]2O[C@@H]1CCc1ccc(-c2ccc(F)cc2)cc1	none (no result: DAX1 inh-1, FXN GAA850 act)
Cc1ccccc1NC(=O)/C(C#N)=C/c1ccc[nH]1	hcDAF-12 act 11 | LXRb hcDAF ctr inactive | hcDAF12 ag 8.5
O=C(NCC(c1ccccc1)c1ccccc1)[C@H](Cc1ccccc1)NC1(C(=O)NC2CCCCC2)CCCC1	none (no result: DAX1 inh-1, FXN GAA850 act, DAX1 inh-2)
NS(=O)(=O)c1ccc(N2N=C(c3ccccc3)CC2c2ccccc2)cc1 (configuration not stated)	none
